Measurements taken from PubChem BioAssay (Tox21).
Where “and” joins values, the source holds several entries; their conditions need not be identical. Equal values may be shown once. Inconclusive results are not listed. Calls of active or inactive are those of the source. The call rests on the fitted dose curve.

How the values were obtained:
[1] = target: Acetylcholinesterase (Homo sapiens) (UniProt P22303); assay: Acetylcholinesterase (AChE) small molecule antagonists: colormetric cell-based qHTS assay (AID 1347395); further: nearly all actives have a fitted effect of over 30% in size; further: potency means the concentration at half of the fitted maximal effect
Chain of Acetylcholinesterase (Homo sapiens) (P22303 whole entry, looked up): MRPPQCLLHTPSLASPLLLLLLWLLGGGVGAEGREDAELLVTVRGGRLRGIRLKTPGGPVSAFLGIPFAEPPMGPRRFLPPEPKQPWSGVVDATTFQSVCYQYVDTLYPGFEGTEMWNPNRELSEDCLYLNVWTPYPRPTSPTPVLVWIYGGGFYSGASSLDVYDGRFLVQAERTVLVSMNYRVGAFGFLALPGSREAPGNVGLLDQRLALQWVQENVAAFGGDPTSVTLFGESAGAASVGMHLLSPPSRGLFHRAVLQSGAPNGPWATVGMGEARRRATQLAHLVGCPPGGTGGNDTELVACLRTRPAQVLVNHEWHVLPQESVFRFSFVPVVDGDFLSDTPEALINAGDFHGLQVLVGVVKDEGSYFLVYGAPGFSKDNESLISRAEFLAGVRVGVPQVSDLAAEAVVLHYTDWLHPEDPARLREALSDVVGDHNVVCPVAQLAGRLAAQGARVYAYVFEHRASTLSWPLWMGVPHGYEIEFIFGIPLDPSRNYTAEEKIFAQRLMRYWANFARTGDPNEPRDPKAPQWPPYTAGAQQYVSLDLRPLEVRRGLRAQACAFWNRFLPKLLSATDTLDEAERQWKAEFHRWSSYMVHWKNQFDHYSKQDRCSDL
Summary of the method: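 Colorimetric read-out: DTNB detects thiocholine released when cellular AChE in SH-SY5Y cells hydrolyses acetylthiocholine. Cells attached overnight, received compound for 30 min at 37 C, then substrate mix for 90 min at 37 C.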

[2] = target: Acetylcholinesterase (Homo sapiens) (UniProt P22303); assay: Acetylcholinesterase (AChE) small molecule antagonists: enzyme-based qHTS assay (AID 1347397); settings: Potency: AChE enzyme activity inhibition; outcome: AChE enzyme activity inhibition; further: nearly all actives have a fitted effect of over 55% in size; further: potency means the concentration at half of the fitted maximal effect
Summary of the method: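 Compound or DMSO vehicle was pin-transferred onto recombinant human AChE (50 mU/mL as dispensed) and left 30 min at room temperature. Acetylthiocholine with DTNB then started the reaction, read colorimetrically 10 min later.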

[3] = target: Acetylcholinesterase (Homo sapiens) (UniProt P22303); assay: Acetylcholinesterase (AChE) small molecule antagonists: fluorescence cell-based qHTS assay (AID 1347398); settings: Potency: AChE activity; outcome: AChE activity; further: nearly all actives have a fitted effect of over 50% in size; further: potency means the concentration at half of the fitted maximal effect
Summary of the method: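 Using neuroblastoma SH-SY5Y cells as the enzyme source, test chemicals are preincubated 30 min at 37 C; AChE-driven acetylthiocholine cleavage is then quantified by thiocholine-dependent Thiolite Green fluorescence after 40 min at room temperature.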

[4] = target: Acetylcholinesterase (Homo sapiens) (UniProt P22303); assay: Acetylcholinesterase (AChE) small molecule antagonists: enzyme-based qHTS assay with human liver microsomes (AID 1347399); settings: Potency: qHTS inhibition; outcome: qHTS inhibition; further: nearly all actives have a fitted effect of over 60% in size
Summary of the method: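 Recombinant human AChE (50 mU/mL in the enzyme mix) and human liver microsomes (0.25 mg/mL final) were preincubated with compound and NADPH (0.25 mg/mL final) for 30 min at 37 C. Acetylthiocholine/DTNB was then added; thiocholine was read colorimetrically after 10 min at room temperature.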
On the % scale 0 is the no-effect control and ±100 the full control effect.

CC(=O)NCCCCCC(=O)O
inactive: Potency [1] | Potency [2] | Potency [3]

Clc1ccc2c(c1)Nc1ccccc1S2
inactive: Potency [1] | Potency [2] | Potency [3]

CC(=O)OCc1ccccc1
inactive: Potency [1] | Potency [2] | Potency [3]

O=S(=O)(O)c1ccc(N=Nc2c(O)ccc3cc(S(=O)(=O)O)ccc23)cc1
inactive: Potency [1] | Potency [2] | Potency [3]

c1coc(CNc2ncnc3nc[nH]c23)c1
inactive: Potency [1] | Potency [2] | Potency [3]

Cc1ccc(-c2ccccc2C#N)cc1
inactive: Potency [1] | Potency [2] | Potency [3]

COC(=O)N[C@H](C(=O)N[C@@H](Cc1ccccc1)[C@@H](O)CN(Cc1ccc(-c2ccccn2)cc1)NC(=O)[C@@H](NC(=O)OC)C(C)(C)C)C(C)(C)C
inactive: Potency [1] | Potency [2] | Potency [3]

CC(C)(C)NC(=O)[C@@H]1C[C@@H]2CCCC[C@@H]2CN1C[C@@H](O)[C@H](Cc1ccccc1)NC(=O)[C@H](CC(N)=O)NC(=O)c1ccc2ccccc2n1
inactive: Potency [1] | Potency [2] | Potency [3]

C[N+]1(C)CCC(OC(=O)C(O)(c2ccccc2)C2CCCC2)C1 (stereo not drawn)
inactive: Potency [1] | Potency [2] | Potency [3]

CCCCCCCCCCCCCCCCCBr
inactive: activity, negative = inhibition [1] 0.585% [at 23.6 µM] | activity change, negative = inhibition [2] 1.09% [at 23.6 µM] | activity change, negative = inhibition [3] -1.4% [at 23.8 µM]

CCOC(=O)c1c(N)sc2c1CCN(Cc1ccccc1)C2
active: Potency [1] 12.3 µM | Potency [2] 24.5 µM | Potency [3] 12.3 µM

CC(=O)Nc1ccc(N=Nc2cc(C)ccc2O)cc1
inactive: Potency [1] | Potency [3]
active: Potency [2] 22.4 µM

CC(C)OC(=O)c1ccccc1
inactive: Potency [1] | Potency [2] | Potency [3]

O=C1C(c2[nH]c3ccc(S(=O)(=O)O)cc3c2O)=Nc2ccc(S(=O)(=O)O)cc21
inactive: Potency [1] | Potency [2] | Potency [3]

C[C@H](CCC(=O)O)[C@H]1CC[C@H]2[C@@H]3[C@H](O)C[C@@H]4C[C@H](O)CC[C@]4(C)[C@H]3CC[C@]12C
inactive: Potency [1] | Potency [2] | Potency [3]

O=[N+]([O-])c1ccc(O)cc1C(F)(F)F
inactive: Potency [1] | Potency [2] | Potency [3]

CC1=NN(c2ccc(S(=O)(=O)O)cc2)C(=O)C1
inactive: Potency [1] | Potency [2] | Potency [3]

CCCC/C=C/C=C\C=O
inactive: Potency [1] | Potency [2] | Potency [3]

C[N+]1(CC2COC(c3ccccc3)(c3ccccc3)O2)CCCCC1 (stereo not drawn)
inactive: activity, negative = inhibition [1] -0.268% [at 23.6 µM] | activity change, negative = inhibition [2] 0.437% [at 23.6 µM] | activity change, negative = inhibition [3] -6.49% [at 23.8 µM]

CC(C)(C)c1ccc(C(O)CCCN2CCC(C(O)(c3ccccc3)c3ccccc3)CC2)cc1 (stereo not drawn)
inactive: Potency [1] | Potency [2] | Potency [3]

OCc1cccnc1
inactive: Potency [1] | Potency [2] | Potency [3]

CC(C)(C)NCC(O)c1ccc(O)c(CO)c1 (stereo not drawn)
inactive: Potency [1] | Potency [2] | Potency [3]

CSCC[C@H](NC(=O)[C@H](Cc1c[nH]c2ccccc12)NC(=O)CCNC(=O)OC(C)(C)C)C(=O)N[C@@H](CC(=O)O)C(=O)N[C@@H](Cc1ccccc1)C(N)=O
inactive: Potency [1] | Potency [2] | Potency [3]

CC1(C)Oc2ccc(C#N)cc2[C@@H](N2CCCC2=O)[C@@H]1O
inactive: Potency [1] | Potency [2] | Potency [3]

CC(C)(C)c1cc(O)c(C(C)(C)C)cc1O
inactive: Potency [1] | Potency [2] | Potency [3]

N[C@@H](Cc1ccc(O)cc1)C(=O)O
inactive: activity, negative = inhibition [1] -0.421% [at 10.5 µM] | activity change, negative = inhibition [2] -0.135% [at 10.5 µM] | activity change, negative = inhibition [3] 10.1% [at 10.5 µM]

Cc1c[nH]c(=O)[nH]c1=O
inactive: Potency [1] | Potency [2] | Potency [3]

COc1cc(S(N)(=O)=O)cc(C(=O)O)c1OC
inactive: Potency [1] | Potency [2] | Potency [3]

CCOC(=O)N1CCC(=C2c3ccc(Cl)cc3CCc3cccnc32)CC1
inactive: Potency [1] | Potency [2] | Potency [3]

CC(C)c1nnc2ccc(-c3ocnc3-c3cc(F)ccc3F)cn12
inactive: Potency [1] | Potency [2] | Potency [3]

CCCC(=O)c1cc(O)c(O)cc1O
inactive: Potency [1] | Potency [2] | Potency [3]

CO[C@H]1C=CO[C@@]2(C)Oc3c(C)c(O)c4c(O)c(c(/C=N/N5CCN(C)CC5)c(O)c4c3C2=O)NC(=O)/C(C)=C\C=C[C@H](C)[C@H](O)[C@@H](C)[C@@H](O)[C@@H](C)[C@H](OC(C)=O)[C@@H]1C
inactive: Potency [1] | Potency [2] | Potency [3]

CC(=O)c1ccc(O)c(C(N)=O)c1
inactive: Potency [1] | Potency [2] | Potency [3]

COC(=O)CCCCC(CCSS/C(CCO)=C(\C)N(C=O)Cc1cnc(C)nc1N)SC(C)=O (stereo not drawn)
inactive: Potency [1] | Potency [2] | Potency [3]

Cc1cccc2c1cc1ccc3cccc4ccc2c1c34
inactive: Potency [1] | Potency [2] | Potency [3]

COc1ccccc1OCC1CNC(=O)O1 (stereo not drawn)
inactive: Potency [1] | Potency [2] | Potency [3]

Cc1ccc(/C(=C\CN2CCCC2)c2ccccn2)cc1
inactive: Potency [1] | Potency [2] | Potency [3]

Oc1cccc2cc3cccc(O)c3c(O)c12
inactive: Potency [1] | Potency [2] | Potency [3]

CC(=O)[C@H]1CC[C@H]2[C@@H]3CC=C4C[C@@H](O)CC[C@]4(C)[C@H]3CC[C@]12C
inactive: Potency [1] | Potency [2] | Potency [3]

CCCCC(CC)COP(=O)(O)OCC(CC)CCCC (stereo not drawn)
inactive: Potency [1] | Potency [2] | Potency [3] | Potency [4]

CCN(CC)CC1CCCCN1CC(=O)N1c2ccccc2C(=O)Nc2cccnc21 (stereo not drawn)
inactive: Potency [1] | Potency [2] | Potency [3] | Potency [4]

CN1CC(=O)NC1=N
inactive: Potency [1] | Potency [2] | Potency [3]

c1ccc2cc3c(ccc4ccccc43)cc2c1
inactive: Potency [1] | Potency [2] | Potency [3]

CCCCC[Si](OCC)(OCC)OCC
inactive: Potency [1] | Potency [2] | Potency [3] | Potency [4]

O=C(O)Cc1c(Cl)ccc(Cl)c1Cl
inactive: Potency [1] | Potency [2] | Potency [3] | Potency [4]

CCCCCCCCCCCCCCCC[N+](C)(C)CC
active: Potency [2] 71.2 µM | Potency [3] 63.5 µM and 38.9 µM
inactive: Potency [1] | Potency [4]

CCCCCCCCCCCCCCCCI
inactive: activity, negative = inhibition [1] 1.24% [at 23.6 µM] | activity change, negative = inhibition [2] 1.36% [at 23.6 µM] | activity change, negative = inhibition [3] 3.93% [at 23.8 µM]

CCCCOC(=O)[C@H](C)O
inactive: Potency [1] | Potency [2] | Potency [3]

NC(=O)Cc1cccc2ccccc12
inactive: Potency [1] | Potency [2] | Potency [3] | Potency [4]

CCNC(=O)N1CCN(CCCC(c2ccc(F)cc2)c2ccc(F)cc2)CC1
inactive: Potency [1] | Potency [2] | Potency [3] | Potency [4]

CC(C)(C)CC(C)(C)c1ccc(O)c(-n2nc3ccccc3n2)c1
inactive: Potency [1] | Potency [2] | Potency [3] | Potency [4]

O=C(O)c1cccc(O)c1
inactive: Potency [1] | Potency [2] | Potency [3]

C=C/C=C/C=C/CCCCC
inactive: activity, negative = inhibition [1] 0.16% [at 23.6 µM] | activity change, negative = inhibition [2] 0.676% [at 23.6 µM] | activity change, negative = inhibition [3] -10.6% [at 23.8 µM]

CCN(CCN)c1cccc(C)c1
inactive: Potency [1] | Potency [2] | Potency [3] | Potency [4]

CC(=O)c1ccc(C(C)=O)cc1
inactive: Potency [1] | Potency [2] | Potency [3]

CCCCCCn1c(=O)c2c(ncn2C)n(C)c1=O
inactive: Potency [1] | Potency [2] | Potency [3] | Potency [4]

COc1ccc(CN(CCN(C)C)c2ccccn2)cc1
inactive: Potency [1] | Potency [2] | Potency [3]

CN(C)CCCN1c2ccccc2Sc2ccc(C(F)(F)F)cc21
inactive: Potency [1] | Potency [2] | Potency [3]

O=C1c2ccccc2C(=O)N1CCc1noc(-c2ccc(CN3CCCCCC3)s2)n1
active: Potency [1] 6.51 µM | Potency [2] 23.1 µM | Potency [3] 3.26 µM

CC(C)CCOC(=O)/C=C/c1ccccc1
inactive: Potency [1] | Potency [2] | Potency [3]

C[Si](O[Si](C)(C)C)O[Si](C)(C)C
inactive: Potency [1] | Potency [2] | Potency [3] | Potency [4]

CCCc1cc(C(N)=S)ccn1
inactive: Potency [1] | Potency [2] | Potency [3] | Potency [4]

CCCOC(=O)c1ccccc1
inactive: Potency [1] | Potency [2] | Potency [3]

Cn1cccc1
inactive: Potency [1] | Potency [2] | Potency [3] | Potency [4]

C=C[C@@]1(C)CC(=O)[C@]2(O)[C@@]3(C)[C@@H](O)CCC(C)(C)[C@@H]3[C@H](O)[C@H](OC(C)=O)[C@@]2(C)O1
inactive: Potency [1] | Potency [2] | Potency [3]
